Screens from PubChem BioAssay.
RAD52 inh: RAD52 (human) annealing inhibition. P43351. recombinant RAD52 DNA annealing, FRET fluorescence. inhibition, % at 18.7 µM. actives 0.46% (n = 360,000). AID 651710;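 active = every replicate showing at least 50% inhibition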
RAD54 branch: inhibitors of human RAD54 branch migration | actives 0.14% (n = 360,000) | RAD54 Holliday junction branch migration, FAM/BHQ fluorescence | inhibition, % at 10.4 µM;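 active = mean normalized replicate activity at least 40 and at least half of replicates scoring 40 or more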;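 also: 0% = median of neutral control wells and 100% = median of positive control wells; inhibitors cause a drop in the FAM fluorescence signal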
INS-1E GSIS act: primary screen for activators of insulin secretion dependent on glucose, INS-1E cells, GLuc reporter luminescence | INS-1E GLuc reporter insulin secretion, 2-3 h | activation, % at 16.6 µM | actives 0.61% (n = 370,000);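 active = lowest replicate activation of at least 40%, so every replicate reaches that level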;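 also: 0% = median of neutral control wells and 100% = median of IBMX positive control wells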
PGC1a acetyl inh: PGC1a acetylation modulation, inhibitor mode; inhibition, % at 15.6 µM; U2OS PGC1a acetylation, AlphaScreen anti-acetyl-lysine; with virally co-expressed GCN5 acetyltransferase; actives 0.17% (n = 350,000);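 active = every replicate shows inhibition of at least 40%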;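 also: 0% = neutral control wells and 100% = positive control wells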
MLL AF4-AF9 inh: blocks AF4 peptide binding to human AF9 | actives 0.47% (n = 350,000) | P42568 | AlphaScreen, biotin-AF4 peptide binding to FLAG-AF9 | inhibition, % at 10 µM;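 active = every replicate reaching a set inhibition limit, whatever the replicate mean, cut at about 25% in these data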;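 also: 0% = plate neutral control median and 100% = total signal loss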
Target sequence (P42568 whole entry, looked up): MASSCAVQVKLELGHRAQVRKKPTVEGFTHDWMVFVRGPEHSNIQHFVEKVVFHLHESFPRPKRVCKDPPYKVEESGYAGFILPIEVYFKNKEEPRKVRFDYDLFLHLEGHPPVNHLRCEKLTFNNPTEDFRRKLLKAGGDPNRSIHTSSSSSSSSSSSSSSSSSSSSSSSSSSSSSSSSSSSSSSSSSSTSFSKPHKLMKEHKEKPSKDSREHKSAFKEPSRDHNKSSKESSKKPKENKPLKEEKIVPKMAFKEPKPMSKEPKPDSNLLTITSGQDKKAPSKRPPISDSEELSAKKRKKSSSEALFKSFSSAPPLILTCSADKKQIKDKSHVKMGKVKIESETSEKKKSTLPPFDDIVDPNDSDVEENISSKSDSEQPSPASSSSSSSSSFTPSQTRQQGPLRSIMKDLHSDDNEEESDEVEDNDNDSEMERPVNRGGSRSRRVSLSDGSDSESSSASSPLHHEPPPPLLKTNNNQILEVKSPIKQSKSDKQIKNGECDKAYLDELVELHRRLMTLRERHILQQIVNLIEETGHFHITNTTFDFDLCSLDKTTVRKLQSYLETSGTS
ERAP1 inh: blocks human ERAP1 aminopeptidase activity; Q9NZ08; actives 0.15% (n = 340,000); AID 652197; inhibition, % at 10.7 µM; recombinant ERAP1, Leu-AMC fluorescence, 60 min;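 active = mean replicate inhibition of at least 30%, or all replicates individually reaching that 30% level; inactive = mean below 30% and not every replicate reaching it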;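 also: 0% = neutral control wells and 100% = L-leucinethiol positive control wells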
* marks the source's active call; other numbers are inactive results; . = not tested or not shown. Only some compounds are listed: those with a hit (about 1.4% of all), similar ones and a draw of the others.

SMILES	RAD52 inh	RAD54 branch	INS-1E GSIS act	PGC1a acetyl inh	MLL AF4-AF9 inh	ERAP1 inh
CCN1CCN(CCNC(=O)c2ccc(/C=C3/Sc4ccccc4N(Cc4cccc(Cl)c4)C3=O)cc2)CC1	12.9	.	37.4	-5.3	.	-2.0
O=C(Cc1cccnc1)N1CC(=O)N2[C@@H](CO)[C@H](c3ccc(C#CC4CCCC4)cc3)[C@@H]2C1	-11.5	.	-9.2	-1.9	1.3	2.5
CC1(C)CC(N2CCCC2)=CC(=[N+]2CCCC2)C1	0.9	2.4	-32.6	.	-3.5	63.5*
O=C(Nc1ccccc1)N[C@@H]1CC[C@@H](CCn2cc(-c3ccccc3F)nn2)O[C@H]1CO	-0.8	.	9.1	.	-2.1	-0.8
O=C(c1ccccc1)N1CCN(CC(O)Cn2ccc3ccccc32)CC1 (stereo not drawn)	-13.5	.	-5.2	-3.7	2.1	0.6
COc1ccc(C2=Nc3ccccc3NC(=O)C2N(Cc2ccc(F)cc2)C(=O)c2ccco2)cc1 (stereo not drawn)	-20.3	-0.4	4.4	-10.3	4.4	1.1
C[C@@H]1CCCCO[C@@H](CN(C)C(=O)Nc2ccccc2)[C@@H](C)CN([C@@H](C)CO)C(=O)c2cc(NS(=O)(=O)c3ccc(F)cc3)ccc2O1	-4.7	.	-17.8	-4.3	-2.1	1.3
Cc1ccc(S(=O)(=O)Nc2cccc3c2O[C@@H](CN(C)C(=O)NC2CCCCC2)[C@H](C)CN([C@H](C)CO)C3=O)cc1	-1.8	-14.3	10.2	3.6	-1.1	1.2
CCCCn1c(N)c(N(CCOC)C(=O)c2cc(-c3ccc(OC)c(OC)c3)nc3ccccc23)c(=O)[nH]c1=O	-6.3	23.3	17.1	.	-3.4	36.6*
O=C(c1cccnc1)N1C[C@H]2[C@@H](c3ccccc31)[C@H](CO)N2C(=O)C1CCOCC1	-2.0	5.6	0.1	6.8	5.0	-0.9
CCCc1cc(=O)oc2c(CN3CCN(C)CC3)c(O)ccc12	-10.9	-0.8	1.7	9.8	1.9	34.5*
C[C@H]1CN([C@@H](C)CO)C(=O)Cc2cc(NC(=O)CCCN(C)C)ccc2O[C@H]1CN(C)Cc1ccc(-c2ccccc2)cc1	48.6	.	.	-3.8	5.1	.
COc1ccc(OCc2nnc(SCC(=O)NC3CC3)n2C)cc1	-14.6	-9.5	15.3	.	0.4	-1.9
COc1ccc(S(=O)(=O)N(C)C[C@H]2Oc3c(NS(=O)(=O)c4cccs4)cccc3C(=O)N([C@@H](C)CO)C[C@@H]2C)cc1	-3.2	.	-0.4	4.6	-1.0	-1.1
OCC1OC(n2ccc3c(NO)ncnc32)C(O)C1O (stereo not drawn)	-14.8	.	-16.5	.	-1.8	0.6
COc1cc2[nH]c(=S)nc(NC3CCCCCC3)c2cc1OC	57.9*	.	-6.0	.	3.7	-0.7
C[C@H](CO)N1C[C@H](C)[C@H](CN(C)S(=O)(=O)c2cccs2)Oc2ccc(NC(=O)CCC(F)(F)F)cc2C1=O	-3.4	0.4	2.4	1.0	-1.8	-0.3
COc1ccc(-c2ccc3c(c2)[C@@H]2[C@@H](CCN2C(=O)C2CCCC2)[C@H](CO)N3C)cc1	24.0	.	-21.1	-0.1	35.1*	4.9
COc1cc(-c2cc(C(=O)Nc3c(Cl)cc(Cl)cc3Cl)c3ccccc3n2)cc(OC)c1OC	-6.3	.	.	.	-0.9	6.8
C(=C\c1ccccc1)/CN1CCN(C(c2ccccc2)c2ccccc2)CC1	-11.4	10.9	-31.3	7.8	1.7	0.0
COC(=O)C1=C(C)N(Cc2ccc(C(F)(F)F)cc2)C(=NCc2ccccc2)NC1c1cccc(C(F)(F)F)c1 (stereo not drawn)	-8.5	.	158.3*	.	-2.5	-2.2
C[C@@H]1CN([C@@H](C)CO)C(=O)c2cccc(NC(=O)C3CCCCC3)c2O[C@H]1CN(C)Cc1ccncc1	11.7	6.3	0.7	0.0	-0.2	-1.2
COc1ccc2c3c([nH]c2c1)[C@@H](CO)N(C(=O)c1cccc(F)c1)CC31CN(S(=O)(=O)c2cccs2)C1	.	.	-41.7	.	.	.
Cc1cc(C)nc(NC(=O)c2ccc(Cl)cc2Cl)n1	-16.6	-8.1	68.1*	5.3	-6.3	-1.9
C[C@@H]1CN([C@@H](C)CO)C(=O)Cc2cc(N(C)C)ccc2O[C@H]1CN(C)Cc1ccc(Oc2ccccc2)cc1	.	.	-7.6	-16.5	.	.
O=C1C(=Cc2cccn2-c2ccccc2)C(=O)c2ccccc21	.	-12.2	71.8*	.	.	.
Cc1ccc(/C=C/C(=O)NC2CCCCCCC2)o1	.	.	57.8*	.	.	.
